In the library only some 3.5% were active in any assay of this set; here they are far more common.
GPR151 activ: activates the human receptor GPR151; Q8TDV0; PathHunter beta-arrestin GPR151 cells, luminescence; activation, % at 11.2 µM; actives 1% (n = 650,000); AID 1508602; in the data active = activation above about 4.9%;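 also: 0% = median of compound wells and 100% = cells with positive control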
TEAD-YAP inh: TEAD-YAP interaction inhibition; actives 1.4% (n = 640,000); inhibition, % at 9.12 µM; HEK-TIYL cells, TEAD-Gal4/YAP UAS-luciferase luminescence; in the data active = inhibition above about 32%;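 also: 0% = median of test compound wells and 100% = reference inhibitor wells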
FBW7 act: human FBW7 E3 ligase activation, primary screen; AlphaScreen FBW7–phospho-cyclin E peptide binding, activator screen; normalized activity (activation), % at 26.1 µM; actives 0.13% (n = 650,000); AID 1259310; in the data active = normalized activity above about 1.9%;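 also: purified mutant Fbw7 with reduced substrate affinity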
MITF primary: inhibitors of human MITF; AlphaScreen MITF homodimerization, bead proximity signal; inhibition, % at 2.6 µM; actives 0.91% (n = 650,000); in the data active = inhibition above about 50%;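 also: 0% = vehicle wells with protein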
GPR151 confirm: human GPR151 activation, confirmation screen; shares compounds with GPR151 activ; GPR151 PathHunter beta-arrestin cells, luminescence, 90 min; % of EA-reagent control over plate median; activation, % at 11.2 µM; 6,700 tested, under 10 active;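 active = mean percent activation across replicates above the confirmation screen cutoff of 4.91%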
GPR119 counter: counter-screen for GPR151 activators: effect on human GPR119; shares compounds with GPR151 activ; GPR119 PathHunter beta-arrestin cells, luminescence, 90 min; 0 = compound-well median, 100 = enzyme-acceptor control; activation, % at 11.2 µM; actives 0.3% (n = 6,700);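 active = mean percent activation in the counterscreen above 29.09%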;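 also: counterscreen on off-target GPR119 to flag nonselective hits from the GPR151 activator screen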
Target sequence (Q8TDV5 whole entry, looked up): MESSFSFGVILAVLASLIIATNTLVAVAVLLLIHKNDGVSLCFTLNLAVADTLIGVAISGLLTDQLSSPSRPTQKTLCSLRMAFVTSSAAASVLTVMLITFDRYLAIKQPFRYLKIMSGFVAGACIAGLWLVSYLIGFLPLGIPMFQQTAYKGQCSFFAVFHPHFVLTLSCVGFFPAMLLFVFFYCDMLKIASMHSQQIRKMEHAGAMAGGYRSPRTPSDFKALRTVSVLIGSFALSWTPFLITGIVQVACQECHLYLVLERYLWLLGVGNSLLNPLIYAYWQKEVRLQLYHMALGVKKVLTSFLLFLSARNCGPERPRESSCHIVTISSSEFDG
Active calls of the source: *; / = not tested or not shown.

SMILES	GPR151 activ	TEAD-YAP inh	FBW7 act	MITF primary	GPR151 confirm	GPR119 counter
O=C(Nc1cccc(C(=O)N2CCN(c3ccc(F)cc3)CC2)c1)c1ccccc1	5.6*	2	1	-5	1	0
CC1Cc2ccccc2N1C(=O)Nc1ccc(F)cc1 (stereo not drawn)	5.5*	-7	1	11	-1	-20
CCOc1ccccc1NC(=O)C(CC)Sc1nc2cc3c(cc2c(=O)n1Cc1ccc2c(c1)OCO2)OCO3 (stereo not drawn)	1	0	0	-14	/	/
CN(C)S(=O)(=O)N(CC(=O)NCc1ccco1)c1ccccc1	0	1	0	-2	/	/
COc1ccc(C(=O)CC2(O)C(=O)N(C(C)C)c3ccccc32)cc1 (stereo not drawn)	12*	-4	0	-17	0	-9
OCCNc1nc(-c2csc3ccccc23)nc2c1ncn2Cc1ccc(C(F)(F)F)cc1	6.1*	3	0	4	1	1
CCOC(=O)N1CCN(C(=O)CN2C(=O)CC(C)(C)S(=O)(=O)c3ccccc32)CC1	5.9*	7	0	3	-1	3
c1ccc(Oc2ccc(Nc3cc(Nc4ncccn4)ncn3)cc2)cc1	3	6	0	7	/	/
CN(C)c1ccc(NC2=CC(=O)N(Cc3ccco3)C2=O)cc1	5.1*	-1	0	37	0	-9
COC(=O)c1ccc(C)c(NS(=O)(=O)c2ccc(C)c([N+](=O)[O-])c2)c1	0	11	0	10	/	/
CN(C)CC(C)(C)C1OCC2(CO1)COC(C(C)(C)CN(C)C)OC2 (stereo not drawn)	6.9*	13	0	13	0	-2
COc1ccc(OC)c(NC(=O)CC(Cc2ccc(Cl)cc2)C(=O)O)c1 (stereo not drawn)	5.2*	6	0	8	0	-7
CCSc1sc(CC)cc1C1C(C#N)=C(N)N(N(C)C)C2=C1C(=O)CC(C)(C)C2 (stereo not drawn)	5.5*	-4	0	7	1	0
COc1cccc(-n2c(=O)c3ccccc3c3ccccc3c2=O)c1	-1	5	0	-4	/	/
O=C(COc1ccccc1Cl)N/N=C\C=N/NC(=O)COc1ccccc1Cl	12*	-3	0	0	0	14
CCOC(=O)C1=C(C)N=c2s/c(=C/c3ccc(Cl)cc3)c(=O)n2C1c1ccc(C(C)(C)C)cc1 (stereo not drawn)	2	-5	0	-10	/	/
COc1cc(C2C(C(=O)OCc3ccccc3)=C(C)NC3=C2C(=O)CCC3)ccc1O (stereo not drawn)	5.5*	-4	0	-2	0	7
O=C(NCCNc1ncnc2sc3c(c12)CCCC3)c1ccc(F)cc1	0	15	0	2	/	/
CCc1ccc(CN2CCc3nnc(CNC(=O)COc4ccccc4)n3CC2)o1	0	3	0	4	/	/
CCOc1ccc2nc(N3CCCC3C(=O)N(C)Cc3cccs3)nc(C)c2c1 (stereo not drawn)	-1	1	0	-15	/	/
Cc1nn(-c2ccccc2)c(Cl)c1/C=C1\SC(=S)NC1=O	5.3*	1	0	4	1	9
OCCCc1nc2n(n1)C(c1ccc(Cl)cc1)C=C(c1ccc(F)cc1)N2 (stereo not drawn)	2	10	0	-6	/	/
CCNc1nc(NCc2cccnc2)c2ncn(C(C)C)c2n1	-1	0	0	5	/	/
CCc1ccc(/C=C2\C(=O)N(c3cccc(C(=O)O)c3)N=C2C)cc1	4	-12	0	-4	/	/
COC(=O)CN1C(=O)Nc2ccc(Br)cc2C1c1ccccc1Cl (stereo not drawn)	15*	1	0	2	0	4
SMILES	GPR151 activ	TEAD-YAP inh	FBW7 act	MITF primary	GPR151 confirm	GPR119 counter
Cc1c(C(=O)OCC(=O)c2cccc([N+](=O)[O-])c2)cc([N+](=O)[O-])cc1[N+](=O)[O-]	0	10	1	15	/	/
CCOC(=O)C1CCCN(c2ccc(NC(=O)c3snc4c(=O)[nH]cnc34)cc2)C1 (stereo not drawn)	7.4*	-7	0	1	1	10
CC(=O)c1cccc(NC(=O)COc2ccccc2[N+](=O)[O-])c1	6.2*	-30	0	-11	1	7
Cc1sc2ncnc(Nc3ccncc3)c2c1C	5.3*	8	0	4	0	20
CCc1cccc(NC(=O)CN(C2=NC3CS(=O)(=O)CC3S2)c2cccc(C)c2)c1 (stereo not drawn)	13*	7	-1	0	1	-16
CCN(CC)c1nc(NCCCN2CCCC2=O)nc(NCc2nc3ccccc3[nH]2)n1	6.9*	-1	0	0	-1	1
